# Measured values taken from the supplement of paper PMC6897291.
# What was measured:
# U-2932 [1] = experiment: growth inhibition by drug alone (1 - RLU/untreated control) (fraction); higher = stronger inhibition; conditions: 177Lu-lilotomab satetraxetan 0 ug/ml
# How it was run: (§1)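 Growth inhibition was calculated from RealTime-Glo RLU against untreated no-drug wells. Values equal 1 − RLU/mean of 48 untreated no-drug wells per plate, read daily from day 3 after 1 h at 37°C. RIVA and U-2932 cells, with or without 18 h pretreatment by a radiolabelled anti-CD37 antibody conjugate (~600 MBq/mg; 0.5 µg/ml RIVA, 1 µg/ml U-2932), were washed and plated at 3,000 cells/well on compound-printed plates at 10/100 nM (RIVA) or 10/1,000 nM (U-2932).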
# U-2932 [2] = experiment: growth inhibition by drug plus 177Lu-lilotomab satetraxetan (1 - RLU/untreated control) (fraction); higher = stronger inhibition; conditions: 177Lu-lilotomab satetraxetan 1 ug/ml
# How it was run: as §1
# RIVA [3] = experiment: as above; conditions: 177Lu-lilotomab satetraxetan 0.5 ug/ml
# How it was run: as §1
# RIVA [4] = experiment: growth inhibition by drug alone (1 - RLU/untreated control) (fraction); higher = stronger inhibition; conditions: 177Lu-lilotomab satetraxetan 0 ug/ml
# How it was run: as §1
SMILES,"growth inhibition by drug alone (U-2932 [1]; 10 nM, time (day): 3)","growth inhibition by drug alone (U-2932 [1]; 10 nM, time (day): 4)","growth inhibition by drug alone (U-2932 [1]; 10 nM, time (day): 5)","growth inhibition by drug alone (U-2932 [1]; 10 nM, time (day): 6)","growth inhibition by drug alone (U-2932 [1]; 1000 nM, time (day): 3)","growth inhibition by drug alone (U-2932 [1]; 1000 nM, time (day): 4)","growth inhibition by drug alone (U-2932 [1]; 1000 nM, time (day): 5)","growth inhibition by drug alone (U-2932 [1]; 1000 nM, time (day): 6)","growth inhibition by drug plus 177Lu-lilotomab satetraxetan (U-2932 [2]; 10 nM, time (day): 3)","growth inhibition by drug plus 177Lu-lilotomab satetraxetan (U-2932 [2]; 10 nM, time (day): 4)","growth inhibition by drug plus 177Lu-lilotomab satetraxetan (U-2932 [2]; 10 nM, time (day): 5)","growth inhibition by drug plus 177Lu-lilotomab satetraxetan (U-2932 [2]; 10 nM, time (day): 6)","growth inhibition by drug plus 177Lu-lilotomab satetraxetan (U-2932 [2]; 1000 nM, time (day): 3)","growth inhibition by drug plus 177Lu-lilotomab satetraxetan (U-2932 [2]; 1000 nM, time (day): 4)","growth inhibition by drug plus 177Lu-lilotomab satetraxetan (U-2932 [2]; 1000 nM, time (day): 5)","growth inhibition by drug plus 177Lu-lilotomab satetraxetan (U-2932 [2]; 1000 nM, time (day): 6)","growth inhibition by drug plus 177Lu-lilotomab satetraxetan (RIVA [3]; 10 nM, time (day): 3)","growth inhibition by drug plus 177Lu-lilotomab satetraxetan (RIVA [3]; 10 nM, time (day): 4)","growth inhibition by drug plus 177Lu-lilotomab satetraxetan (RIVA [3]; 10 nM, time (day): 5)","growth inhibition by drug plus 177Lu-lilotomab satetraxetan (RIVA [3]; 10 nM, time (day): 6)","growth inhibition by drug plus 177Lu-lilotomab satetraxetan (RIVA [3]; 100 nM, time (day): 3)","growth inhibition by drug plus 177Lu-lilotomab satetraxetan (RIVA [3]; 100 nM, time (day): 4)","growth inhibition by drug plus 177Lu-lilotomab satetraxetan (RIVA [3]; 100 nM, time (day): 5)","growth inhibition by drug plus 177Lu-lilotomab satetraxetan (RIVA [3]; 100 nM, time (day): 6)","growth inhibition by drug alone (RIVA [4]; 10 nM, time (day): 3)","growth inhibition by drug alone (RIVA [4]; 10 nM, time (day): 4)","growth inhibition by drug alone (RIVA [4]; 10 nM, time (day): 5)","growth inhibition by drug alone (RIVA [4]; 10 nM, time (day): 6)","growth inhibition by drug alone (RIVA [4]; 100 nM, time (day): 3)","growth inhibition by drug alone (RIVA [4]; 100 nM, time (day): 4)","growth inhibition by drug alone (RIVA [4]; 100 nM, time (day): 5)","growth inhibition by drug alone (RIVA [4]; 100 nM, time (day): 6)"
N#CCNC(=O)c1ccc(-c2ccnc(Nc3ccc(N4CCOCC4)cc3)n2)cc1,-0.0265,-0.0512,-0.0373,0.104,-0.161,-0.159,-0.134,0.0156,-0.0778,-0.021,0.0189,0.13,0.143,0.174,0.206,0.384,0.481,0.53,0.555,0.562,0.347,0.434,0.447,0.446,–,–,–,–,–,–,–,–
CCNC(=O)c1noc(-c2cc(C(C)C)c(O)cc2O)c1-c1ccc(CN2CCOCC2)cc1,0.0556,0.0532,-0.00948,0.11,0.942,0.972,0.981,0.982,0.117,0.0968,0.0861,0.245,0.936,0.973,0.981,0.984,0.398,0.414,0.469,0.516,0.982,0.988,0.988,0.988,0.0724,-0.0275,-0.068,-0.156,0.971,0.977,0.978,0.975
